Reference: article PMC7862700, “An all-to-all approach to the identification of sequence-specific readers for epigenetic DNA modifications on cytosine”

Assays:
Experiment in all cases: DAPPL (digital affinity profiling via proximity ligation, sequencing); 10 mM Tris-HCl pH 7.5, 50 mM NaCl, 1 mM DTT, 4% glycerol, room temperature, 30 min; GST-TFs on glutathione beads, 16-mer random dsDNA library, 0.1% formaldehyde crosslink after washing; high values mean tight binding
Conditions in all cases: protein: recombinant; tags: N-terminal GST; dsDNA, one strand shown
ERF = biological target: T1, ERF (Homo sapiens, UniProt P50548 1-548)
T1 sequence: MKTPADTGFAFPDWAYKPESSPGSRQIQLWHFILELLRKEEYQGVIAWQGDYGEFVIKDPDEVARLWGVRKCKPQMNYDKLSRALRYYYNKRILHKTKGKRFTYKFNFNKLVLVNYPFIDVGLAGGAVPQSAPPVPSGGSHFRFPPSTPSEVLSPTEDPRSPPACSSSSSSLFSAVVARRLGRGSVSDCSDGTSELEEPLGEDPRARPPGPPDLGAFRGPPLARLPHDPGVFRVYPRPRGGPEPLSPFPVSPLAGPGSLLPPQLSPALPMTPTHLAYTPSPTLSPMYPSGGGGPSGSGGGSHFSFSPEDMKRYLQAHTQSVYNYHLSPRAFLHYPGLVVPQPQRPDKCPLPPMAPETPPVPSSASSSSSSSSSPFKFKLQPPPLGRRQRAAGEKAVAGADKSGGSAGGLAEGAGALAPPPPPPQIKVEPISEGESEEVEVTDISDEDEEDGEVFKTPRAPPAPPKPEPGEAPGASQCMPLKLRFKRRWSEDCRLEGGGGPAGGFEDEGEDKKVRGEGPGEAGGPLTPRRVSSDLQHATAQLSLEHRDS
Outline: (§1)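 After expression in yeast as GST fusions, human transcription factors were bound to glutathione beads, DNA-barcoded and mixed with a tag-only sample. The pools were incubated with 200 nmole of a 16-mer random double-stranded DNA library in Tris/NaCl/DTT/glycerol buffer (30 min, room temperature), washed and crosslinked with 0.1% formaldehyde. Proximity ligation with BsaI/T4 ligase ran for 1 h at 37 °C, before PCR amplification and sequencing on an Illumina NextSeq500. Binding signal is a hexamer's read frequency for a factor divided by its frequency for the tag-only sample.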

ETV3L = biological target: T2, ETV3L (Homo sapiens, UniProt Q6ZN32 1-361)
T2 sequence: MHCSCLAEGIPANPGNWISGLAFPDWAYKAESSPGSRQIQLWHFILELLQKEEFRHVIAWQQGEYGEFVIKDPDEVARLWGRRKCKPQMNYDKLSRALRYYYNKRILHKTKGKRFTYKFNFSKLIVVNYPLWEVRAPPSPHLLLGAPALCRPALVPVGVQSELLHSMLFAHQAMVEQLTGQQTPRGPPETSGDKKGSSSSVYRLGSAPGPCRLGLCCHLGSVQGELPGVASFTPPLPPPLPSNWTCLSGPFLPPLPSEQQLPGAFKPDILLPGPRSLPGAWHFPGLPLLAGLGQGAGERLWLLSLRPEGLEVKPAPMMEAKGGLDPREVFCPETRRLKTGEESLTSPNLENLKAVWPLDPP
Outline: as §1

ETS2 = biological target: T3, ETS2 (Homo sapiens, UniProt P15036 1-469)
T3 sequence: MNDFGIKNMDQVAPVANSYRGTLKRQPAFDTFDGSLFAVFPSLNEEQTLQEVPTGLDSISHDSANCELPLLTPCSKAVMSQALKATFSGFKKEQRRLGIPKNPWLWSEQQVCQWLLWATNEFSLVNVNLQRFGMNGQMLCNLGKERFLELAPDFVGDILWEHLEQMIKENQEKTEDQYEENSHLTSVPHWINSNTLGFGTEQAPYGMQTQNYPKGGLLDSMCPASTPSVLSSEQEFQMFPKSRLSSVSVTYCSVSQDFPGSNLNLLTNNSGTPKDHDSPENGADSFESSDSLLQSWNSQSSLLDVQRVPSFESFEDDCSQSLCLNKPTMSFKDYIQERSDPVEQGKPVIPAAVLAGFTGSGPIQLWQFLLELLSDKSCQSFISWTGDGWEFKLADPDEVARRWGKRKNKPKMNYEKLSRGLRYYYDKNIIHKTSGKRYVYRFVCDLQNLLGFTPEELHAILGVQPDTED
Outline: as §1

SPDEF = biological target: T4, SPDEF (Homo sapiens, UniProt O95238 1-335)
T4 sequence: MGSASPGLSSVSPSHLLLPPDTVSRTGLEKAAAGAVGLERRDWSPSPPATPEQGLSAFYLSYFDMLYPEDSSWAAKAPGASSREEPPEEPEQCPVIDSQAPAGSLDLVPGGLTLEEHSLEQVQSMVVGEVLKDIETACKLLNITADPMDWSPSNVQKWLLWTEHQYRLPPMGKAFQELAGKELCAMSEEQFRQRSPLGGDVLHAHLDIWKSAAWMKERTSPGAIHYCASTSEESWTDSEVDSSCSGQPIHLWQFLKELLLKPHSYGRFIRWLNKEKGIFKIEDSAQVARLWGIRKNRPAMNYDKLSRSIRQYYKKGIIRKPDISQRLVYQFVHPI
Outline: as §1

ETV7 = biological target: T5, ETV7 (Homo sapiens, UniProt Q9Y603 1-341)
T5 sequence: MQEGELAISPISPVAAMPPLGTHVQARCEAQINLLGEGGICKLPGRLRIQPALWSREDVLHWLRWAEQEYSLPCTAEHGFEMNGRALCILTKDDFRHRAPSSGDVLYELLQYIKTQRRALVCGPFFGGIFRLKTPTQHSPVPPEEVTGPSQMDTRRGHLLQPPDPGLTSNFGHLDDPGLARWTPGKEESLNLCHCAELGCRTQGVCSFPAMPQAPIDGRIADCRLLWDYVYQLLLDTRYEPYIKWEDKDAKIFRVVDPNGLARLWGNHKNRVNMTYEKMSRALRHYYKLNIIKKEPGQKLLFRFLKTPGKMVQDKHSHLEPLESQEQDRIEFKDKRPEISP
Outline: as §1

ELF5 = biological target: T6, ELF5 (Homo sapiens, UniProt Q9UKW6-2 1-255)
T6 sequence: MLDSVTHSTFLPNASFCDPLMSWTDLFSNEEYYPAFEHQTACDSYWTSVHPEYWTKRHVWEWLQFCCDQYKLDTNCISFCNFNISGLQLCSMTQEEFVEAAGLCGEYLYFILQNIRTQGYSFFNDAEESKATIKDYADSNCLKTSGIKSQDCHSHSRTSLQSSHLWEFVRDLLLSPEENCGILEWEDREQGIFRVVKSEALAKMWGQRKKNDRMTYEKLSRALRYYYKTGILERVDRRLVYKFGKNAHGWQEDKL
Outline: as §1

ETV3 = biological target: T7, ETV3 (Homo sapiens, UniProt P41162-2 1-143)
T7 sequence: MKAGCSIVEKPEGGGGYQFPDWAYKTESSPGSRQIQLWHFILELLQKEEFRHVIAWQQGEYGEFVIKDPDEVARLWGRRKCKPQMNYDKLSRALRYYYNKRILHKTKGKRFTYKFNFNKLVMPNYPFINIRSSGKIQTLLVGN
Outline: as §1

ETV6 = ETV6 (Homo sapiens, UniProt P41212 1-452)
Sequence of ETV6 (P41212 whole entry): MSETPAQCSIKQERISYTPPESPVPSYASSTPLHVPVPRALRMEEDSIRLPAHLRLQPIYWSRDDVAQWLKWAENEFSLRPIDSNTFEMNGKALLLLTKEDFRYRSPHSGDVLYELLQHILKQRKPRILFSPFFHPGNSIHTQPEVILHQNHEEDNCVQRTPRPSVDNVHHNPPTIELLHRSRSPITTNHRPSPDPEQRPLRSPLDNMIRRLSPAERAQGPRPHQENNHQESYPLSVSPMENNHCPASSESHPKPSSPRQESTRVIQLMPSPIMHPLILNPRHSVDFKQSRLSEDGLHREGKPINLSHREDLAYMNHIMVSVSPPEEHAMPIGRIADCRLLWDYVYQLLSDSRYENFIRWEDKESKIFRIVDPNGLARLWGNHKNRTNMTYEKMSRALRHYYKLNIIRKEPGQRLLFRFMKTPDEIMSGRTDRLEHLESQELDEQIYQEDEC
Outline: as §1

Row | Sequence | binding signal (ERF) | binding signal (ETV3L) | binding signal (ETS2) | binding signal (SPDEF) | binding signal (ETV7) | binding signal (ELF5) | binding signal (ETV3) | binding signal (ETV6)
1 | CTGTTA | 1.28 fold enrichment (6-mer frequency, TF over GST control) | 1.23 fold enrichment (6-mer frequency, TF over GST control) | 1.26 fold enrichment (6-mer frequency, TF over GST control) | 1.32 fold enrichment (6-mer frequency, TF over GST control) | 1.12 fold enrichment (6-mer frequency, TF over GST control) | 1.37 fold enrichment (6-mer frequency, TF over GST control) | 1.31 fold enrichment (6-mer frequency, TF over GST control) | 1.26 fold enrichment (6-mer frequency, TF over GST control)
2 | CTAATA | 1.27 fold enrichment (6-mer frequency, TF over GST control) | 1.2 fold enrichment (6-mer frequency, TF over GST control) | 1.18 fold enrichment (6-mer frequency, TF over GST control) | 1.25 fold enrichment (6-mer frequency, TF over GST control) | 1.24 fold enrichment (6-mer frequency, TF over GST control) | 1.08 fold enrichment (6-mer frequency, TF over GST control) | 1.06 fold enrichment (6-mer frequency, TF over GST control) | 1.13 fold enrichment (6-mer frequency, TF over GST control)
3 | TCCCGG | 1.77 fold enrichment (6-mer frequency, TF over GST control) | 2.2 fold enrichment (6-mer frequency, TF over GST control) | 2.34 fold enrichment (6-mer frequency, TF over GST control) | 2.76 fold enrichment (6-mer frequency, TF over GST control) | 1.92 fold enrichment (6-mer frequency, TF over GST control) | 3.07 fold enrichment (6-mer frequency, TF over GST control) | 2.44 fold enrichment (6-mer frequency, TF over GST control) | 2.46 fold enrichment (6-mer frequency, TF over GST control)
4 | TAGCTA | 1.23 fold enrichment (6-mer frequency, TF over GST control) | 1.24 fold enrichment (6-mer frequency, TF over GST control) | 1.28 fold enrichment (6-mer frequency, TF over GST control) | 1.08 fold enrichment (6-mer frequency, TF over GST control) | 1.31 fold enrichment (6-mer frequency, TF over GST control) | 1.16 fold enrichment (6-mer frequency, TF over GST control) | 1.18 fold enrichment (6-mer frequency, TF over GST control) | 1.28 fold enrichment (6-mer frequency, TF over GST control)
5 | TCAACT | 1.31 fold enrichment (6-mer frequency, TF over GST control) | 1.32 fold enrichment (6-mer frequency, TF over GST control) | 1.34 fold enrichment (6-mer frequency, TF over GST control) | 1.27 fold enrichment (6-mer frequency, TF over GST control) | 1.12 fold enrichment (6-mer frequency, TF over GST control) | 1.24 fold enrichment (6-mer frequency, TF over GST control) | 1.31 fold enrichment (6-mer frequency, TF over GST control) | 1.33 fold enrichment (6-mer frequency, TF over GST control)
6 | CTCTCA | 1.5 fold enrichment (6-mer frequency, TF over GST control) | 1.39 fold enrichment (6-mer frequency, TF over GST control) | 1.42 fold enrichment (6-mer frequency, TF over GST control) | 1.32 fold enrichment (6-mer frequency, TF over GST control) | 1.11 fold enrichment (6-mer frequency, TF over GST control) | 1.28 fold enrichment (6-mer frequency, TF over GST control) | 1.43 fold enrichment (6-mer frequency, TF over GST control) | 1.36 fold enrichment (6-mer frequency, TF over GST control)
7 | CCTGGA | 1.32 fold enrichment (6-mer frequency, TF over GST control) | 1.49 fold enrichment (6-mer frequency, TF over GST control) | 1.52 fold enrichment (6-mer frequency, TF over GST control) | 1.57 fold enrichment (6-mer frequency, TF over GST control) | 1.34 fold enrichment (6-mer frequency, TF over GST control) | 1.74 fold enrichment (6-mer frequency, TF over GST control) | 1.37 fold enrichment (6-mer frequency, TF over GST control) | 1.44 fold enrichment (6-mer frequency, TF over GST control)
8 | TACGCT | 1.4 fold enrichment (6-mer frequency, TF over GST control) | 1.27 fold enrichment (6-mer frequency, TF over GST control) | 1.22 fold enrichment (6-mer frequency, TF over GST control) | 1.32 fold enrichment (6-mer frequency, TF over GST control) | 1.31 fold enrichment (6-mer frequency, TF over GST control) | 1.24 fold enrichment (6-mer frequency, TF over GST control) | 1.42 fold enrichment (6-mer frequency, TF over GST control) | 1.28 fold enrichment (6-mer frequency, TF over GST control)
9 | CTCGAT | 1.37 fold enrichment (6-mer frequency, TF over GST control) | 1.44 fold enrichment (6-mer frequency, TF over GST control) | 1.36 fold enrichment (6-mer frequency, TF over GST control) | 1.22 fold enrichment (6-mer frequency, TF over GST control) | 1.31 fold enrichment (6-mer frequency, TF over GST control) | 1.22 fold enrichment (6-mer frequency, TF over GST control) | 1.36 fold enrichment (6-mer frequency, TF over GST control) | 1.3 fold enrichment (6-mer frequency, TF over GST control)
